{"source": "PubChem BioAssay (EPA / NIEHS)", "note": "More than one record can exist for a structure, and the calls need not agree. The source made the active and inactive calls. How the source made its calls: active means hit-call score of the fitted dose curve at least 0.9, where 1 is the maximum; inactive means score below 0.9."}
{"read-out": "CD38, CD38 (gene 952)", "assay": "BSK_SAg_CD38: BioMAP Diversity Plus: SAg Assay for CD38 Biomarker Activity (AID 2283087)", "settings": "primary human HUVEC with PBMC; actives raise or lower the signal", "procedure": "BSK_SAg is a cell-based, multiplexed-readout assay that uses umbilical vein endothelium and peripheral blood mononuclear cells, a human vascular primary cell co-culture, with measurements taken at 24 hours after chemical dosing in a 96-well plate.BSK_SAg_CD38 is one of 10 assay component(s) measured or calculated from the BSK_SAg assay. It is designed to make measurements of enzyme-linked immunosorbent assay, a form of binding reporter, as detected with fluorescence intensity signals by Enzyme-linked immunosorbent assay technology.Data from the assay component BSK_SAg_CD38 was analyzed into 1 assay endpoint. This assay endpoint, BSK_SAg_CD38, was analyzed with bidirectional fitting relative to DMSO as the negative control and baseline of activity. Using a type of binding reporter, gain or loss-of-signal activity can be used to understand changes in the signaling as they relate to the gene CD38. Furthermore, this assay endpoint can be referred to as a primary readout, because this assay has produced multiple assay endpoints where this one serves a signaling function. To generalize the intended target to other relatable targets, this assay endpoint is annotated to the cytokine intended target family, where the subfamily is other cytokine.\nThe levels of cell surface (or secreted, indicated by the prefix \"s\") biomarker endpoints were measured by ELISA. Overt cytotoxicity to cells in confluent adherent cultures (all systems other than the BT system) was assessed by measuring total protein levels using sulforhodamine B (SRB) staining in parallel cultures at the time of biomarker measurements, indicated as SRB endpoints. For proliferation assays for adherent cell types, individual cell types are cultured at sub-confluence and relative cell numbers quantified by SRB staining at time points optimized for each system (48 h: 3C and CASM3C systems; 72 h: BT and HDF3CGF systems; 96 h: SAg system). SRB was performed by staining cells with 0.1% SRB after fixation with 10% TCA and reading wells at 560 nm.Viability and proliferation of PBMC (T cells) was quantified by Alamar Blue reduction for the SAg and BT systems. For PBMC viability (referred to as PBMC Cytotoxicity within the assay endpoint names), cells were plated (75,000/well in a 96-well plate) and then chemical samples added for 1 h before addition of activators, SEB and TSST-1 (20 ng/mL final concentration each). Cells were incubated for 90 h. Then, Alamar Blue (20 uL/well) (Invitrogen, Cat DAL1100) was added for 6 h, and the plates were read with a fluorescence microplate reader at 546/580 nm (excitation/emission). For PBMC proliferation, cells were plated and activated as above but incubated for only 16 h prior to addition of Alamar Blue. Plates were read after 6 h."}
{"smiles": "CCC(C)Nc1c([N+](=O)[O-])cc(C(C)(C)C)cc1[N+](=O)[O-]", "note": "(stereo not given)", "AC50": "16.6 µM (active)"}
{"smiles": "CCC(C)(NC(=O)c1cc(Cl)c(C)c(Cl)c1)C(=O)CCl", "note": "(stereo not given)", "AC50": "6.39 µM (active)"}
{"smiles": "[2H]C1([2H])[n+]2ccccc2-c2cccc[n+]2C1([2H])[2H]", "outcome": "inactive"}
{"smiles": "CC1(c2ccc(Oc3ccccc3)cc2)OC(=O)N(Nc2ccccc2)C1=O", "note": "(stereo not given)", "AC50": "19.9 µM (active)"}
{"smiles": "O=[N+]([O-])/N=C1\\NCCN1Cc1ccc(Cl)nc1", "outcome": "inactive"}
{"smiles": "C[C@H]1[C@H](c2ccc(Cl)cc2)SC(=O)N1C(=O)NC1CCCCC1", "AC50": "16 µM (active)"}
{"smiles": "CC[C@H](C)[C@H]1O[C@]2(C=C[C@@H]1C)C[C@@H]1C[C@@H](C/C=C(\\C)[C@@H](O[C@H]3C[C@H](OC)[C@@H](O[C@H]4C[C@H](OC)[C@@H](O)[C@H](C)O4)[C@H](C)O3)[C@@H](C)/C=C/C=C3\\CO[C@@H]4[C@H](O)C(C)=C[C@@H](C(=O)O1)[C@]34O)O2", "note": "(tested in a mixture with another compound)", "AC50": "7.86 µM (active)"}
{"smiles": "COc1cc(OC)nc(NC(=O)NS(=O)(=O)c2cc(NC=O)ccc2C(=O)N(C)C)n1", "outcome": "inactive"}
{"smiles": "O=S(=O)(O)C(F)(F)C(F)(F)C(F)(F)C(F)(F)C(F)(F)C(F)(F)C(F)(F)C(F)(F)F", "outcome": "inactive"}
{"smiles": "CC(C)(C)C(O)C(Oc1ccc(Cl)cc1)n1cncn1", "note": "(stereo not given)", "AC50": "4.99 µM (active)", "outcome": "inactive"}
{"smiles": "Cc1cc(C)nc(NC(=O)NS(=O)(=O)c2ccccc2C(=O)OC2COC2)n1", "outcome": "inactive"}
{"smiles": "COP(=O)(OC)OC=C(Cl)Cl", "outcome": "inactive"}
{"smiles": "COc1nn(CSP(=S)(OC)OC)c(=O)s1", "outcome": "inactive"}
{"smiles": "CNC(=O)/C=C(\\C)OP(=O)(OC)OC", "outcome": "inactive"}
{"smiles": "O=[N+]([O-])c1c(Cl)c(Cl)c(Cl)c(Cl)c1Cl", "outcome": "inactive"}
{"smiles": "O=C1c2ccccc2C(=O)N1SC(Cl)(Cl)Cl", "outcome": "inactive"}
{"smiles": "CCOCN(C(=O)CCl)c1c(C)cccc1CC", "AC50": "27 µM (active)"}
{"smiles": "CCOc1nc(NC)nc(NC(=O)NS(=O)(=O)c2ccccc2C(=O)OC)n1", "outcome": "inactive"}
{"smiles": "Clc1ccccc1-c1nnc(-c2ccccc2Cl)nn1", "outcome": "inactive"}
{"smiles": "O=C(O)C(F)(F)C(F)(F)C(F)(F)C(F)(F)C(F)(F)C(F)(F)C(F)(F)F", "outcome": "inactive"}
{"smiles": "CC1(C)C(C=C(Cl)Cl)C1C(=O)OC(C#N)c1ccc(F)c(Oc2ccccc2)c1", "note": "(stereo not given)", "outcome": "inactive"}
{"smiles": "CCCN(CCOc1c(Cl)cc(Cl)cc1Cl)C(=O)n1ccnc1", "AC50": "30.7 µM (active)"}
{"smiles": "O=C(O)COc1ccc(Cl)cc1Cl", "outcome": "inactive"}
{"smiles": "COC(=O)c1ccccc1S(=O)(=O)NC(=O)Nc1nc(C)nc(OC)n1", "outcome": "inactive"}
{"smiles": "COP(=S)(OC)Oc1ccc(SC)c(C)c1", "outcome": "inactive"}
{"smiles": "N#CN", "outcome": "inactive"}
{"smiles": "N#Cc1c(Cl)c(Cl)c(Cl)c(C#N)c1Cl", "AC50": "0.953 µM (active)"}
{"smiles": "CCOC1Oc2ccc(OS(C)(=O)=O)cc2C1(C)C", "note": "(stereo not given)", "outcome": "inactive"}
{"smiles": "O=C(O)CCCOc1ccc(Cl)cc1Cl", "outcome": "inactive"}
{"smiles": "CC(C)N(C(=O)COc1nnc(C(F)(F)F)s1)c1ccc(F)cc1", "outcome": "inactive"}
{"smiles": "OCCOc1ccccc1", "outcome": "inactive"}
{"smiles": "CC(C)(C)C(O)/C(=C\\c1ccc(Cl)cc1Cl)n1cncn1", "note": "(stereo not given)", "AC50": "27.5 µM (active)"}
{"smiles": "O=C(Nc1ccccc1)Nc1cnns1", "outcome": "inactive"}
{"smiles": "COC(=O)c1ccccc1CS(=O)(=O)NC(=O)Nc1nc(OC)cc(OC)n1", "outcome": "inactive"}
{"smiles": "Oc1ccc(Cl)cc1Cc1ccccc1", "AC50": "33.6 µM (active) [middle of 6 runs]"}
{"smiles": "CCS(=O)(=O)c1cccnc1S(=O)(=O)NC(=O)Nc1nc(OC)cc(OC)n1", "outcome": "inactive"}
{"smiles": "Oc1cc(Cl)ccc1Oc1ccc(Cl)cc1Cl", "AC50": "12.4 µM (active) [middle of 4 runs]"}
{"smiles": "ClC1C(Cl)C(Cl)C(Cl)C(Cl)C1Cl", "note": "(stereo not given)", "outcome": "inactive"}
{"smiles": "CC(C)OC(=O)Nc1cccc(Cl)c1", "outcome": "inactive"}
